# Reference: the supplement of paper PMC8728848
# The full list was thinned out, with the strongest signals kept by preference.
# B1: LICBM33A (Lactococcus lactis), Q9CE94 (protein)
# chain: MKKLLTGLLVAAGLLSVSLLIKTDTVSAHGYVQSPPARGYQGQLDSQSLGWTAAFNIYGNVISNPQSLEAPKGFPECGPADGRIASANGGLGQIGDFVLDNQTSSRWKKTSISTGSNIFTWKYTAPHKTTKWHYYMTKTGWDQNAPLKHSELELIGTINHDGSPATNNLSHTINIPTDRSGYHIVLAVWDVADTSNAFYNVIDINVNNKNASSQVFGPFL
# Key:
# Test in all cases: glycan array binding signal (z-score within array); higher = stronger binding
# Settings in all cases: glycan notation: IUPAC condensed, linker removed
# Glc(b1-4)Glc = biological target: Glc(b1-4)Glc
# Method in brief: (§1)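 Negative Z-scores can be read as non-binding. The Z-score is calculated within each array and then averaged across arrays of one protein sequence at different concentrations or buffers and across linkers. Arrays, 3228 in all, were curated from the Consortium for Functional Glycomics database and kept only where the protein sequence was available.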
# [1] = biological target: GlcNAc(a1-4)Gal(b1-4)GlcNAc(b1-3)Gal(b1-4)GlcNAc
# Method in brief: as §1
# [2] = biological target: GlcNAc(a1-4)Gal(b1-4)GlcNAc(b1-3)Gal(b1-4)GlcNAc(b1-3)Gal(b1-4)GlcNAc
# Method in brief: as §1
# [3] = biological target: GlcNAc(b1-3)Gal(b1-4)GlcNAc(b1-3)Gal(b1-4)GlcNAc(b1-2)Man(a1-3)[GlcNAc(b1-3)Gal(b1-4)GlcNAc(b1-3)Gal(b1-4)GlcNAc(b1-2)Man(a1-6)]Man(b1-4)GlcNAc(b1-4)[Fuc(a1-6)]GlcNAc
# Method in brief: as §1
# [4] = biological target: GlcNAc(b1-3)Gal(b1-4)GlcNAc(b1-3)Gal(b1-4)GlcNAc(b1-3)Gal(b1-4)GlcNAc(b1-3)Gal(b1-4)GlcNAc(b1-2)Man(a1-3)[GlcNAc(b1-3)Gal(b1-4)GlcNAc(b1-3)Gal(b1-4)GlcNAc(b1-3)Gal(b1-4)GlcNAc(b1-3)Gal(b1-4)GlcNAc(b1-2)Man(a1-6)]Man(b1-4)GlcNAc(b1-4)GlcNAc
# Method in brief: as §1
# GlcNAc(b1-3)Man = biological target: GlcNAc(b1-3)Man
# Method in brief: as §1
# [5] = biological target: GlcNAc(b1-6)Gal(b1-4)GlcNAc
# Method in brief: as §1
# Kdn(a2-3)Gal(b1-4)Glc = biological target: Kdn(a2-3)Gal(b1-4)Glc
# Method in brief: as §1
# Kdn(a2-3)Gal(b1-4)GlcNAc = biological target: Kdn(a2-3)Gal(b1-4)GlcNAc
# Method in brief: as §1
# [6] = biological target: Man(a1-3)[Man(a1-6)]Man(b1-4)GlcNAc(b1-4)GlcNAc
# Method in brief: as §1
# Man(b1-4)GlcNAc = biological target: Man(b1-4)GlcNAc
# Method in brief: as §1
# Neu5Ac(a2-3)Gal = biological target: Neu5Ac(a2-3)Gal
# Method in brief: as §1
# [7] = biological target: Neu5Ac(a2-3)Gal(b1-3)[Fuc(a1-4)]GlcNAc
# Method in brief: as §1
# [8] = biological target: Neu5Ac(a2-3)Gal(b1-3)[Fuc(a1-4)]GlcNAc(b1-3)Gal(b1-3)[Fuc(a1-4)]GlcNAc
# Method in brief: as §1
# [9] = biological target: Neu5Ac(a2-3)Gal(b1-3)[GlcNAc(b1-6)]GalNAc
# Method in brief: as §1
# [10] = biological target: Neu5Ac(a2-3)Gal(b1-4)GlcNAc
# Method in brief: as §1
# [11] = biological target: Neu5Ac(a2-3)Gal(b1-4)GlcNAc(b1-6)[Neu5Ac(a2-3)Gal(b1-3)]GalNAc
# Method in brief: as §1
# [12] = biological target: Neu5Ac(a2-6)Gal(b1-4)GlcNAc(b1-2)Man(a1-3)[Neu5Ac(a2-6)Gal(b1-4)GlcNAc(b1-2)Man(a1-6)]Man(b1-4)GlcNAc(b1-4)[Fuc(a1-6)]GlcNAc
# Method in brief: as §1
# [13] = biological target: Neu5Ac(a2-6)Gal(b1-4)GlcNAc(b1-2)Man(a1-6)[GlcNAc(b1-2)Man(a1-3)]Man(b1-4)GlcNAc(b1-4)GlcNAc
# Method in brief: as §1
# [14] = biological target: Neu5Ac(a2-6)Gal(b1-4)GlcNAc(b1-3)Gal(b1-4)GlcNAc(b1-2)Man(a1-3)[Neu5Ac(a2-6)Gal(b1-4)GlcNAc(b1-3)Gal(b1-4)GlcNAc(b1-2)Man(a1-6)]GalNAc
# Method in brief: as §1
# [15] = biological target: Neu5Ac(a2-6)Gal(b1-4)GlcNAc(b1-3)Gal(b1-4)GlcNAc(b1-6)[Gal(b1-3)]GalNAc
# Method in brief: as §1
# [16] = biological target: Neu5Ac(a2-8)Neu5Ac(a2-8)Neu5Ac
# Method in brief: as §1
# [17] = biological target: Neu5Ac9Ac(a2-3)Gal(b1-3)GlcNAc
# Method in brief: as §1
# [18] = biological target: Neu5Gc(a2-3)Gal(b1-4)GlcNAc
# Method in brief: as §1
# [19] = biological target: Neu5Gc(a2-6)Gal(b1-4)GlcNAc
# Method in brief: as §1
binder,measurement,setting,value
B1,glycan array binding signal (z-score),Glc(b1-4)Glc,-0.321
same,glycan array binding signal (z-score),[1],-0.4
same,glycan array binding signal (z-score),[2],-0.457
same,glycan array binding signal (z-score),[3],-0.307
same,glycan array binding signal (z-score),[4],4.98
same,glycan array binding signal (z-score),GlcNAc(b1-3)Man,0.023
same,glycan array binding signal (z-score),[5],-0.043
same,glycan array binding signal (z-score),Kdn(a2-3)Gal(b1-4)Glc,0.82
same,glycan array binding signal (z-score),Kdn(a2-3)Gal(b1-4)GlcNAc,-0.667
same,glycan array binding signal (z-score),[6],0.527
same,glycan array binding signal (z-score),Man(b1-4)GlcNAc,-0.147
same,glycan array binding signal (z-score),Neu5Ac(a2-3)Gal,0.406
same,glycan array binding signal (z-score),[7],3.52
same,glycan array binding signal (z-score),[8],3.37
same,glycan array binding signal (z-score),[9],1.55
same,glycan array binding signal (z-score),[10],0.435
same,glycan array binding signal (z-score),[11],-0.471
same,glycan array binding signal (z-score),[12],4.31
same,glycan array binding signal (z-score),[13],4.26
same,glycan array binding signal (z-score),[14],4.82
same,glycan array binding signal (z-score),[15],-0.512
same,glycan array binding signal (z-score),[16],-0.117
same,glycan array binding signal (z-score),[17],0.017
same,glycan array binding signal (z-score),[18],-0.141
same,glycan array binding signal (z-score),[19],-0.606
